# Measurements published in PubChem BioAssay AID1345082 (National Center for Advancing Translational Sciences (NCATS), 2018).
# Out of some 94,000 compounds screened, about 4,000 (4.3%) were called active. Another 29% or so got no clear call; they are omitted. The entries come from a sample that favours actives as a whole. Values without a mark were called inactive. Calls come from the whole dose curve; as a rule, active = well fitted inhibition curve with a large enough effect; inconclusive = small, poorly fitted or top-dose-only effect; inactive = no such curve, though single readings can be large or run the other way.
# Experiment: Cytotoxic Profiling in NIH 3T3 Cell Line of Diverse Libraries Using Quantitative High-Throughput Screening; note: nearly all actives have a fitted effect of over 55% in size
# Details: NIH 3T3 viability, CellTiter-Glo ATP luminescence, 48-72 h; series mostly up to 96.7 µM; activity change, negative = cytotoxicity: at the top concentration
# How it was run: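 Cells were seeded at 400 per well, treated with pin-transferred compound, and kept 48 or 72 hr at 37 °C before CellTiter-Glo addition and luminescence imaging of cellular ATP.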
# % is set by controls: 0 for no effect and ±100 for the full control effect; potency is the fitted concentration of half-maximal effect.
SMILES,"activity change, negative = cytotoxicity",Potency,outcome
Cc1nn(-c2ccc(C(C)(C)C)cc2)c(C)c1[C@@H]1C=C[C@@H](NC(=O)c2ccco2)C1,,35.5 µM (active),
Cc1noc(C)c1[S+](=O)([O-])N1CCn2c(nnc2-c2ccccc2)C1,-32.3%,,
COc1ccc(-c2cccc(C(=O)N3CCC(NC(=O)c4ccc(C(F)(F)F)cc4)CC3)c2)nn1,-27.6%,,
CCn1cc(CN2CCCCCNC(=O)[C@@H]3CCC[C@@H]32)cn1,-2.66%,,
COc1ccc(NC(=O)Cn2ccn3nc(-c4ccc(F)cc4)c(CO)c3c2=O)cc1OC,-10%,,
CC(C)(C)CC(=O)NC1CCN(c2cnn(CC3CC3)c(=O)c2)CC1,-25%,,
CN1C[C@@H](NC(=O)COc2ccccc2)C[C@H]1c1nc(-c2ccc3c(c2)OCO3)no1,-28.1% [at 174 µM],,
Cc1ccc(CN2CCNC(=O)C2CC(=O)NC2(CO)CCCC2)cc1 (stereo not drawn),-0.757%,,
O=C(c1cccnc1)N1CCC2(CCCN(C3CCOCC3)C2=O)C1 (stereo not drawn),4.79%,,
O=C(c1ccc(F)c(F)c1)N1CCN(C2CCN(CCc3ccccc3)C2=O)CC1 (stereo not drawn),-8.32%,,
Cc1ccccc1S(=O)(=O)N1CCC2(CC1)CC(OCC1CC1)CCO2 (stereo not drawn),-19.2%,,
Cc1cc(C(=O)N2CCCC(Cc3noc(-c4cccnc4)n3)C2)nn1C (stereo not drawn),-1.02%,,
CCCc1nnc(C[C@@H]2C[C@@H](C(C)C)[C@H](CN3CCC[C@H]3CO)C=C2C)o1,,50.1 µM (active),
N#Cc1cccc(CN2CCCN(S(=O)(=O)c3ccccc3)CCC(=O)NCC2)c1,-29.7%,,
O=C(c1cccn1C1CC1)N1C[C@H](CO)C[C@H](CN2CCCC2)C1,-2.77%,,
O=C(Cc1ccccc1)NC1CCCc2c1[nH]c1c(Cl)cccc21 (stereo not drawn),,35.5 µM (active),
CC(=O)N1CCC(N[C@H]2C[C@@H](Cc3cc(CN(C)c4ccccc4)on3)C2(C)C)CC1,,89.1 µM (active),
COc1cc(F)ccc1-c1ccc(COc2ccc3c(cnn3CCC(=O)O)c2)cc1,-21.2% [at 138 µM],,
CCOc1cc(C)c(CN2C[C@@H](CN(C)C)C[C@H](CO)C2)cc1C(C)C,,31.6 µM (active),
COCCN1CCOC2(CCN(Cc3ccc(F)cc3F)CC2)C1=O,,,inactive

SMILES,"activity change, negative = cytotoxicity",Potency,outcome
Cc1noc(C)c1-c1cc2cc(CNC3CCOCC3)oc2c(NC2CCN(C)CC2)n1,,39.8 µM (active),
O=C(NCCc1ccccc1)c1ccc2nnc(-c3cccc(C(F)(F)F)c3)n2c1,,39.8 µM (active),
Cc1cccc(CC(=O)N2C[C@@H](CO)[C@H](c3ccccn3)C2)c1,-12.2%,,
CC(C)(C)n1nnnc1C1CC2(CCOCC2)C(=O)N1Cc1ccc(F)cc1 (stereo not drawn),-0.724%,,
COCCCNC(=O)N1CCC(Cc2noc(-c3ccncc3)n2)C1 (stereo not drawn),-18.9%,,
Cc1ccc(NS(=O)(=O)c2ccccc2)c(=O)n1CC(=O)N(C)Cc1ccccc1,-14.6%,,
Cc1ccc(C)c(NC(=O)C2CC(=O)N(c3n[nH]c4cc(Br)ccc34)C2)c1 (stereo not drawn),-8.49%,,
COc1ccc(CN2C(=O)CO[C@H]3CN(Cc4cccnc4)C[C@H]32)cc1,-16.6% [at 174 µM],,
CCn1ccc(C(=O)NCC2CCCCC(=O)N2)n1 (stereo not drawn),-4.36%,,
O=C(c1nc(-c2cccnc2)c2cnccn12)N1CCN(c2ncccn2)CC1,-8.83%,,
N#Cc1ccc(CN2CCc3nc(C(=O)N4CCOCC4)oc3CC2)cc1,-23.4% [at 138 µM],,
COCCC1(NC(=O)C2CCOCC2)CCN(C(=O)C2COc3ccccc3O2)CC1 (stereo not drawn),-5.99%,,
CC(C)(C)c1nc(C(=O)N2CCOCC2)n2ccccc12,-17.5% [at 138 µM],,
O=C(C[C@@H]1O[C@H](CNC(=O)C2CC2)[C@@H](O)[C@H]1O)NCCN1CCOCC1,2.3% [at 174 µM],,
Cc1cnc(CC2CCN(S(=O)(=O)c3ccc(C#N)cc3)C2)n1Cc1ccccc1 (stereo not drawn),-19.8%,,
CN(Cc1ccccc1)Cc1cn([C@H]2CO[C@H]3[C@@H]2OC[C@@H]3NS(C)(=O)=O)nn1,-3.96% [at 174 µM],,
Cn1nccc1C(=O)NC1CCCN(c2cc(-c3ccc(F)cc3)[nH]n2)C1 (stereo not drawn),-29.7%,,
O=C(NCc1nnc2n1C(C(=O)NC1CC1)CC2)c1ccncc1 (stereo not drawn),-3.99%,,
COc1cccc(NC(=O)Cn2c(-c3ccccc3)nc(C)cc2=O)c1,,,inactive
Fc1ccc(CN2CCOC[C@H]2c2ncc(-c3cccnc3)[nH]2)cc1,-7.62% [at 174 µM],,

SMILES,"activity change, negative = cytotoxicity",Potency,outcome
COc1cc(-c2noc(-c3nc(-c4ccc5c(c4)OCO5)no3)n2)cc(OC)c1OC,,,inactive
O=C(Nc1ccc2ncnc(N3CCCCC3)c2c1)c1ccc2c(c1)OCO2,-20.6%,,
CSCCNC(=O)c1cc(-c2ccc(Cl)nc2)nc2c1cnn2C,-28.8%,,
COc1ccc(-c2noc(-c3nnn4c3COC(c3ccc(Cl)cc3)C4)n2)c(OC)c1 (stereo not drawn),-10%,,
c1cncc(-c2cnc([C@@H]3COCCN3Cc3cnc4ccccc4c3)[nH]2)c1,-1.17% [at 174 µM],,
CNC(=O)c1cc(C2CC2)nc2onc(C3CCN(C(=O)Cc4ccc(OC)cc4)CC3)c12,-23.1%,,
CCn1nc(C)cc1C(=O)N[C@H]1[C@H](O)[C@H](O)C[C@@H]1c1cccnc1,-4.46% [at 174 µM],,
O=C(NC1CCC(n2cc(C(=O)N3CCCC3)nn2)CC1)C(c1ccccc1)C1CCCC1 (stereo not drawn),-0.0895%,,
CC(C)Cc1cc(CNc2nc(C(C)(C)C)nc3c2cnn3C)no1,,44.7 µM (active),
O=C(NCC1CC1)c1nc2c(o1)CCN(CCc1ccccc1)CC2,-20.5% [at 138 µM],,
O=C1CC2(CCN(C(=O)C3CCN(C(=O)Cc4ccc(F)cc4)CC3)CC2)Oc2ccccc2N1,-10.8%,,
Cn1cnc(S(=O)(=O)N2CCC(c3noc(-c4ccccc4)n3)C2)c1 (stereo not drawn),-21.7%,,
Cn1ncc2c(C(=O)NCC(F)(F)F)cc(-c3ccccc3F)nc21,-34.4% [at 138 µM],,
COc1ccc(C(=O)NC[C@@H]2C=C(C)[C@H](Cc3nnc(-c4cncn4C)o3)C[C@H]2C(C)C)cc1,,25.1 µM (active),
O=C(O)C[C@@H]1CCN(C(=O)Nc2ccccc2)C[C@@H]1CC1=NCCc2cc(F)ccc21,-21.7% [at 174 µM],,
Cc1nc(N2CCC(NC(=O)c3cnccn3)CC2)cc(C(F)(F)F)n1,-1.41%,,
Cc1cccc(CN2CCc3ncc(C(=O)NCc4ccccc4)n3CC2)n1,,89.1 µM (active),
O=C1C(N2CCN(S(=O)(=O)c3ccccc3)CC2)CCN1CCc1ccccc1 (stereo not drawn),-29.8%,,
